Screens from PubChem.
Most compounds without a hit are left out; they make up all but 19% or so of the library.
SW480 rereplic: DNA re-replication induction in SW480 cells; SW480 DNA re-replication, Hoechst DNA content imaging, 48 h; Potency, µM (highest dose often 46.1 µM), for the others: at the highest dose re-replication activation, usual class: activators; hit rate 1.8% among 340,000; further: potency means the concentration at half of the fitted maximal effect; % of control where 0% means no effect; nearly all actives have a fitted effect of over 55% in size
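Treated cells incubate 48 hr (37 C, 5% CO2), are stained 40 min with Hoechst, and nuclear fluorescence is enumerated; a rise in nuclei with high DNA signal marks re-replication.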
IL-1B inflam inh: inhibitors of inflammasome signaling (IL-1 beta secretion). AID 743279. hit rate 4.7% among 360,000. activity change, % at 57.5 µM. THP-1 LPS/ATP IL-1B secretion, AlphaLISA, 16 h; stronger effect = lower value; in the data active means activity change below about -50%; inconclusive means mostly about -30% to -49%; further: on the % scale 0 is the no-effect control and ±100 the full control effect
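Secreted IL-1B measured by AlphaLISA bead assay after 16 h compound exposure of THP-1 cells; compounds (final up to 57.5 uM) added 1 h before LPS (250 ng/mL) and ATP (1.25 mM) stimulation; lower signal means less secretion.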
BCR signal inh: chronic active BCR signaling inhibition. AID 493014. ABC-DLBCL IkBa-CBG/CBR reporter, luminescence ratio, 4 h. hit rate 0.05% among 340,000. Potency, µM (series often up to 46.1 µM), without a hit: top-dose activity change, negative = inhibition, actives largely listed as inhibitors; active means well fitted inhibition curve with a large enough effect in the signal ratio, with a control signal flat, not every such curve was filed as active; inconclusive means small, poorly fitted or top-dose-only effect, or effect the other way, or a change in a side signal; the % refers to the signal ratio;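 further: potency means the concentration at half of the fitted maximal effect; plate controls were basal doxycycline-induced cells for no effect and cells given 10 µM MG132 for full effect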
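TMD8 human ABC-DLBCL cells with doxycycline-inducible IκBα–green luciferase fusion and unfused red luciferase, in 0.5% FBS medium; compounds up to 46 uM, 4 h at 37C. Green/red luminescence ratio, filter-overlap corrected, fitted to concentration-response curves.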
DT40 TDP1 no CPT: qHTS for Inhibitors of human tyrosyl-DNA phosphodiesterase 1 (TDP1): qHTS in cells in absence of CPT. DT40 Tdp1-/- hTDP1 cells, no CPT, ATP luminescence, 48 h. Potency, µM (series often up to 46.2 µM), without a hit: at the top dose activity change, negative = growth inhibition, actives largely listed as inhibitors. hit rate 15% among 420,000; further: potency means the concentration at half of the fitted maximal effect; on the % scale 0 is the no-effect control and ±100 the full control effect; nearly all actives have a fitted effect of over 55% in size
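Compound effects on proliferation are scored in DT40 Tdp1-/-;hTDP1 cells in the absence of CPT. ATP levels (CellTiter-Glo luminescence) are recorded after a ≥48 hr, 37 °C incubation.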
TDP1 cell CPT: DT40-hTDP1 cell growth loss with CPT. Potency, µM (titrated, usually from 46.2 µM), for the others: at the highest dose activity change, negative = growth inhibition, usual class: inhibitors. AID 686979. hit rate 12% among 420,000. chicken DT40 Tdp1-/-;hTDP1 cells + 20 nM CPT, ATP luminescence, 48 h; further: potency means the concentration at half of the fitted maximal effect; on the % scale 0 is the no-effect control and ±100 the full control effect; nearly all actives have a fitted effect of over 55% in size
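Chicken DT40 Tdp1-/- cells stably complemented with human TDP1 were seeded at 400 cells/well in medium containing 20 nM camptothecin, exposed to pin-transferred compounds, and grown at 37 °C for at least 48 hr. Viability was read as ATP luminescence.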
MCF10A rereplic: DNA re-replication induction in MCF 10a cells; hit rate 2.9% among 350,000; Potency, µM (top dose mostly 46.1 µM), inactives show top-dose activity, positive = re-replication, most hits filed as activators; MCF 10A DNA re-replication, Hoechst nuclear intensity, 48 h; further: potency means the concentration at half of the fitted maximal effect; % of control where 0% means no effect; nearly all actives have a fitted effect of over 50% in size
An asterisk follows results filed as active; u = inconclusive; x = no result shown; [ ] = another dose, or the depositor's remark. Unless noted, the call rests on the fitted dose curve; in most records, active means well fitted curve in the direction sought with a large enough effect; inconclusive means small, poorly fitted or top-dose-only effect, or another doubt; inactive means no such curve, though single readings can be large; an effect the other way counts as inactive or inconclusive.

SMILES	SW480 rereplic	IL-1B inflam inh	BCR signal inh	DT40 TDP1 no CPT	TDP1 cell CPT	MCF10A rereplic
CCOCC(O)COc1ccc(NC(=O)CC[S+](C)C)cc1 (configuration not stated)	-1%	x	x	-2%	-2%	9%
CC1C/C(=N/Nc2nc3ccccc3[nH]2)CC(C)(C)C1 (configuration not stated)	u	-3	4%	u	21µM*	u
O=C(O)/C=C\c1cccc(-n2nnnc2SCc2ccccc2F)c1	u	21	-3%	24%	2%	-2%
Cc1csc(NC(=O)Nc2cccc(Cl)c2)n1	1%	5	u	23µM*	u	0%
CC1(Oc2ccccc2-c2ccno2)CCN(Cc2csc3ccccc23)C1 (configuration not stated)	x	0	x	u	18µM*	x
Cc1ccc(/C=N/NC(=O)c2cccs2)cc1[N+](=O)[O-]	-8%	-2	u	16µM*	12µM*	1%
COCC(=O)Nc1nc2ccccc2s1	1%	10	x	-12%	0%	-5%
CC1Cc2nc(SCC(=O)N3CCOCC3)n(-c3ccccc3)c(=O)c2S1 (configuration not stated)	-15%	-4	u	1%	-19%	4%
CCc1ccc(N=C2NC(=O)/C(=C/c3cc(OC)c(O)c(OC)c3)S2)cc1	11%	11	-17%	26µM*	u	u
O=C(CN(Cc1ccccc1)C(=O)CCl)c1cccc(Br)c1	u	-98*	u	16µM*	9.2µM*	u
CN(CC(=O)NC(=O)NCc1ccco1)Cc1nc2ccccc2c(=O)[nH]1	5.2µM*	0	2%	1.6µM*	4.6µM*	u
N[C@@H](Cn1ccc(=O)n(Cc2ccccc2C(=O)O)c1=O)C(=O)O	x	x	x	1%	-17%	x
CCn1cc(CNC(=O)c2cc(COc3ccc(F)cc3F)on2)cn1	-1%	11	2%	23µM*	u	-7%
O=C(COc1ccc(Cl)cc1)NCCc1csc(-c2ccc(C(F)(F)F)cc2)n1	x	x	x	23µM*	u	x
COc1ccc(CN2CCN(c3nc4ccccc4s3)CC2)cc1	-2%	18	4%	u	u	11%
O=C(c1ccco1)N1CCN(C(=O)c2ccco2)CC1	x	-6	x	1%	10%	x
COCCN=C1Sc2nc3c(C)cccc3cc2CN1Cc1ccco1	-3%	4	9%	u	u	16%
CCCC(O)(c1ccc(CC)cc1)C(CN1CCOCC1)c1ccccc1 (configuration not stated)	0%	u	u	18µM*	16µM*	u
C/C=C/c1ccc(OC)c(OC(C)=O)c1	-8%	12	8%	1%	2%	0%
